Rce1 inhib = yeast Rce1p protease inhibitors, primary screen, biochemical, fluorescence, cell-free homogeneous; CAAX prenyl protease 2 (Saccharomyces cerevisiae (strain ATCC 204508 / S288c)), Q03530; yeast membranes, quenched prenylated peptide cleavage fluorescence; calls only; hit rate 0.27% among 290,000; AID 2563, 2010;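 active = fall in fluorescence gain of 50% or more versus controls, with final raw signal at or below 3038400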;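 also: plate controls were neutral control wells for no effect and wells lacking membranes for full effect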
ANO1 activ = TMEM16A chloride channel activators or potentiators, primary screen, cell-based, HTS. hit rate 0.3% among 340,000. Anoctamin-1 (Mus musculus), Q8BHY3. AID 623877, 2012. B-score at 10 µM. HEK293 TMEM16A/YFP-H148Q/I152L, iodide quench fluorescence; active compounds read low;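 active = fluorescence-ratio B-score plate-corrected deviation score at least 3 library SD below zero, with starting fluorescence score within 5 deviations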;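 also: channel opened by trigger with iodide after compound preincubation; score built on the fluorescence ratio of max minus min over baseline; more negative score means more quench and so TMEM16A activation or potentiation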
Kir21 block = inhibitors of mouse Kir2.1 inward-rectifier potassium channel; B-score at 10 µM; AID 1672, 2009; hit rate 0.85% among 310,000; HEK293-Kir2.1, FluxOR thallium flux fluorescence; active compounds read low; Inward rectifier potassium channel 2 (Mus musculus), P35561;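 active = fluorescence ratio B-score at or below minus 3 SD of library scores, with starting-brightness B-score within 2 SD, cut at about -4.2 in these data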;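 also: channel flux triggered by added potassium and thallium sulfate stimulus; B-score of peak minus minimum fluorescence over baseline after thallium stimulus; more negative B-score means stronger Kir2.1 block with less thallium influx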
Target sequence (P35561 whole entry, looked up): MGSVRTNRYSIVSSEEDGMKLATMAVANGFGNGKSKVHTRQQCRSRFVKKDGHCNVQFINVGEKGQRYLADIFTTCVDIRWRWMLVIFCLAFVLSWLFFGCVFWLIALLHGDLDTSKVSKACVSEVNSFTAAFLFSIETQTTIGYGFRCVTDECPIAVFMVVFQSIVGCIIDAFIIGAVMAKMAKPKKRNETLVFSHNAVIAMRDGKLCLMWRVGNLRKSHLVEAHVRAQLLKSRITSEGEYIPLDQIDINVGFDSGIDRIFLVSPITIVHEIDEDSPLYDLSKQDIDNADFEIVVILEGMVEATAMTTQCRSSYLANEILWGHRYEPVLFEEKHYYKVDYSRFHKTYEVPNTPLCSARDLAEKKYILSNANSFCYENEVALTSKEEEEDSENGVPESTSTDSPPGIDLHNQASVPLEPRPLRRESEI
CHT allo act = CHT positive allosteric modulators, primary screen, cell-based, membrane potential dye, choline EC20; High affinity choline transporter 1 (Homo sapiens), Q9GZV3; CHT-expressing cells; active compounds read high; LV-AA mutant CHT in HEK293 cells; B-score at 10 µM; hit rate 0.49% among 310,000; AID 488977, 2010;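 active = initial fluorescence not abnormally high and integrated response B-score, plate-corrected, over 3 SD above library mean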
TMEM16A inh = TMEM16A chloride channel inhibitors, primary screen, cell-based, HTS | normalized B-score (activity score, 25-100; higher = stronger inhibition) at 10 µM | AID 588511, 2011 | Anoctamin-1 (Mus musculus), Q8BHY3 | HEK293 TMEM16A/YFP iodide influx fluorescence, ionomycin | hit rate 1.2% among 310,000;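 active = ratio plate-corrected score three or more library SD toward inhibition, starting fluorescence score within five deviations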;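 also: score derived from kinetic fluorescence span divided by baseline fluorescence per well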
CHT inh = inhibitors of human choline transporter CHT; High affinity choline transporter 1 (Homo sapiens), Q9GZV3; CHT-expressing cells, membrane potential dye, choline response; active compounds read low; B-score at 10 µM; hit rate 0.86% among 310,000; AID 488975, 2010;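 active = B-score over 3 SD under the library average, and starting fluorescence ratio not unusually high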;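 also: choline stimulus applied at its EC90 after an EC20 pre-addition; B-score computed on integrated fluorescence ratio after choline addition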
TMEM16A reconf = TMEM16A chloride channel inhibitors, confirmation, cell-based, re-confirmation. shares compounds with TMEM16A inh. HEK293 TMEM16A/YFP-H148Q, iodide quench fluorescence; ionomycin added to raise cell calcium. inhibition, % at 10 µM. hit rate 39% among 2,300;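 active = mean duplicate percent inhibition, scaled so buffer wells are 0 and the reference blocker 100, over three buffer SD above buffer mean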
TMEM16A Ca cntr = calcium mobilization in TMEM16A/YFP HEK293 cells, confirmation, counter-screen for TMEM16A inhibitor project; shares compounds with TMEM16A inh; Fluo4 calcium mobilization; calcium response (% of ionomycin), % at 10 µM; hit rate 2% among 2,300;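 active = duplicate-averaged calcium signal over 20% of the ionomycin maximum, relative to buffer baseline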;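 also: each well's signal is peak minus trough fluorescence divided by its pre-addition baseline; 0% = buffer wells and 100% = ionomycin wells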
Parental YFP cnt = iodide YFP quench changes in parental YFP-HEK293, counter-screen for TMEM16A inhibitor project, cell-based. AID 652233, 2013. ionomycin. 2,300 tested, under 10 active. YFP ratio F(max-min)/F0 at 10 µM. shares compounds with TMEM16A inh;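 active = yellow fluorescent protein signal ratio exceeding the buffer control mean by over 5 SD of those controls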;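 also: ratio is mean of duplicate wells from kinetic YFP trace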
ClC-1 inh = ClC-1 chloride channel inhibition, selectivity assay for TMEM16A inhibitor project, cell-based, voltage-dependent ClC-1 | ratio percent, % at 10 µM | 2,300 tested, under 10 active | AID 652236, 2013 | shares compounds with TMEM16A inh | CHO ClC-1-YFP, iodide influx fluorescence quench; iodide control reads 0, buffer control 100;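 active = duplicate-mean ratio percent above the mean of iodide-only control wells, which defines zero, plus 5 of their SD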;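 also: higher percent means stronger block of ClC-1 iodide influx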
An asterisk follows results filed as active; i = inactive; x = not tested or not shown. In the library only some 3.2% were active in any assay of this set; here they are far more common.

SMILES	Rce1 inhib	ANO1 activ	Kir21 block	CHT allo act	TMEM16A inh	CHT inh	TMEM16A reconf	TMEM16A Ca cntr	Parental YFP cnt	ClC-1 inh
CCOC(=O)Cc1csc(SCC(=O)Nc2cccc(Cl)c2)n1	i	i	1	i	100*	i	26%*	i	-0.92	-17
COc1cc2ccccc2cc1C(=O)N(CCN(C)C)c1nc2c(OC)ccc(OC)c2s1	i	i	0.23	i	i	i	x	x	x	x
Cc1cc(C)c(OCC(=O)Nc2ccccc2N2CCOCC2)c(C)c1	i	i	-2	i	100*	i	37%*	i	-0.95	-13
Fc1ccc(NCc2cccnc2)cc1	i	i	-3.3	i	100*	i	i	i	-1.2	-2
O=C1C(SCCO)=C(SCCO)C(=O)c2ccccc21	x	i	x	i	100*	i	40%*	i	-0.91	-34
Cc1ccc(N2C(=O)/C(=C\c3ccco3)SC2=S)cc1	i	i	1.6	i	100*	i	i	i	-1.1	-13
COC(=O)c1ccc(N2NC(=O)/C(=C/c3cc(OC)c(O)c(OC)c3)C2=O)cc1	i	i	-0.85	i	i	i	i	i	-0.75	-34
CC(C)Cc1csc(NC(=O)c2ccc(Cl)cc2)c1C(=O)O	i	i	-0.11	i	25*	i	39%*	i	-0.81	-5
CCOC(=O)c1ccc(NC(=O)CN2C(=O)C(CC)SC(CC)C2=O)cc1 (configuration not stated)	x	i	-2.3	i	i	i	x	x	x	x
Cc1cccc(C(=O)OCC(=O)Nc2c(C)n(C)n(-c3ccccc3)c2=O)c1O	x	i	x	x	x	x	x	x	x	x
CCC1Sc2ccccc2N(CC(=O)NCCC2=CCCCC2)C1=O (configuration not stated)	i	i	-1.2	i	i	i	i	i	-0.71	-2
COC(=O)CCc1cccc(CCC(=O)OC)c1	i	i	-1.2	i	25*	i	i	i	-0.97	-8
COC(=O)c1ccc(C(=O)OC)c(NS(C)(=O)=O)c1	i	i	-0.7	i	25*	i	i	i	-0.96	-11
CCN(CC)c1ccc(C=Nc2cc(C)cc(C)c2)c(O)c1	i	-5.2*	3.1	i	25*	i	i	i	-1.1	-3
c1ccc(-c2noc(CSc3nc4ccccc4o3)n2)cc1	i	i	-0.28	i	i	i	x	x	x	x
CCOC(=O)c1sc2nccc(N(C)C)c2c1N=CNOCc1c(F)cccc1Cl	i	i	0.6	i	100*	i	i	i	-0.95	-4
